Source: PubChem (several laboratories)
Bead autofluor: compound fluorescence in toxin protease inhibitor counterscreen; compound autofluorescence counterscreen, microsphere flow cytometry; active compounds read high; fluorescence intensity (no concentration beside the values); 3.1% of 360,000 active; AID 624483; in the data active means fluorescence intensity above about 16000; inconclusive means no clear call, values can overlap the other calls
Anthrax LF inh2: blocks Bacillus anthracis lethal factor protease; P15917; multiplex microsphere protease cleavage assay, LF; inhibition, % at 10 µM; 0.12% of 360,000 active; AID 588501; further: plate controls were buffer without enzyme for full effect and enzyme alone for no effect
BoNT A protease: blocks Botulinum neurotoxin A light chain protease | multiplex microsphere protease substrate cleavage, flow cytometry | inhibition, % at 10 µM | 0.17% of 360,000 active | AID 588499; further: plate controls were buffer without enzyme for full effect and enzyme alone for no effect
BJeLR lethal: kills HRASV12-expressing BJeLR cells; BJeLR (HRASV12) viability, CellTiter-Glo ATP luminescence, 48 h; inhibition, % (no concentration beside the values); 0.17% of 300,000 active; in the data active means inhibition above about 50%; inconclusive means no clear call, values can overlap the other calls
BoNT-F LC inh: BoNT F light chain protease inhibition | Multiplex microsphere protease cleavage assay, flow cytometry | inhibition, % at 10 µM | 0.22% of 360,000 active | AID 588497; in the data active means inhibition above about 35%, passing the limit was not always enough; inconclusive means no clear call, values can overlap the other calls; further: plate controls were buffer without enzyme for full effect and enzyme alone for no effect
BoNT-A LC CP1: blocks botulinum neurotoxin A light chain protease; shares compounds with BoNT-F LC inh; multiplex microsphere protease assay, flow cytometry; inhibition, % at 10 µM; 3% of 720 active; AID 602139; in the data active means inhibition above about 32%
BoNT-F LC CP1: inhibitors of Botulinum neurotoxin F light chain protease; shares compounds with BoNT-F LC inh; multiplex microsphere protease cleavage assay, flow cytometry; inhibition, % at 10 µM; 720 tested, under 10 active; AID 602140; call rule not given here
Anthrax LF CP1: Bacillus anthracis lethal factor protease inhibition; shares compounds with BoNT-F LC inh; 720 tested, under 10 active; multiplex microsphere protease cleavage assay, LF; inhibition, % at 10 µM; call rule not given here
* hit, by the source's call; ? = inconclusive; / = no result shown; ! = not active in a repeat. This is a sample that favours compounds with a hit; in the whole collection about 3.5% have one here. Unless noted, no stated cut-off is given here; in the data, active means inhibition above about 30%; inconclusive means no clear call, values can overlap the other calls; inactive means below that.

SMILES	Bead autofluor	Anthrax LF inh2	BoNT A protease	BJeLR lethal	BoNT-F LC inh	others
CCOc1cc2nc3c4ccccc4n(C)c3nc2cc1OCC	2580	19.6	48.5*	2.4	7.9	BoNT-A LC CP1=7.5;BoNT-F LC CP1=-0.1;Anthrax LF CP1=3.1
COc1cc(OC)cc(C(=O)NCc2ccc3c(c2)cc(C)n3C)c1	2199	-47.0	73.1*	5.9	-82.1	BoNT-A LC CP1=0.8;BoNT-F LC CP1=-1.3;Anthrax LF CP1=-4.0
CCOc1cc(C)c(C(C)C)cc1S(=O)(=O)NCc1ccccn1	15588	0.2	1.0	6.0	0.4
Nc1c(C(=O)Nc2nc3ccccc3s2)sc2nc(-c3cccs3)ccc12	3925	27.9	50.3*	10.8	29.9	BoNT-A LC CP1=26.8;BoNT-F LC CP1=9.1;Anthrax LF CP1=16.1
Cc1ccc(C(=O)Nc2ccc(O)cc2C(=O)O)cc1	8453	1.8	3.7	-0.8	33.4	BoNT-A LC CP1=3.1;BoNT-F LC CP1=0.9;Anthrax LF CP1=-4.0
O=C(CCNS(=O)(=O)c1ccc(Cl)cc1)NCc1cccnc1	23127*	-3.2	-0.6	2.6	-0.7
COc1cccc(C2CC(c3ccccc3)Nc3ncnn32)c1 (configuration not stated)	22399*	0.2	-0.4	0.3	0.4
Cc1ccccc1CN(c1ccc(C(=O)NCc2ccccn2)cc1)S(C)(=O)=O	4142	-0.7	0.0	-8.2	-3.9
O=S(=O)(c1ccc2ccccc2c1)N(CC(O)COCc1ccco1)c1ccccc1 (configuration not stated)	23464*	-6.3	-0.9	6.5	-2.5
COc1ccccc1NCC(=O)N1CCN(S(=O)(=O)c2ccccc2)CC1	?	32.1*	-8.0	/	-12.3	BoNT-A LC CP1=1.7;BoNT-F LC CP1=1.7;Anthrax LF CP1=1.8
O=C(O)c1cc(-c2ccccc2)c(N2CCOCC2)s1	2262	69.2*	84.4*	-14.4	21.1	BoNT-A LC CP1=0.4;BoNT-F LC CP1=0.2;Anthrax LF CP1=2.3
Cc1cc2ccccc2n1CCNC(=O)C1CCCC1	909	7.1	162.8*	-3.1	-98.7	BoNT-A LC CP1=0.9;BoNT-F LC CP1=-0.5;Anthrax LF CP1=-0.2
CCCCn1c(N)c(N(CC(C)C)C(=O)CSCc2ccc(Cl)c(Cl)c2)c(=O)[nH]c1=O	4765	3.1	1.3	-13.5	9.5
CN(C)c1nc2sc3c(c2c(=O)n1C)CC(C)(C)OC3	2567	-4.1	-0.6	2.2	2.5
CCc1ccc(-c2cc(C(F)(F)F)n3nc(C(=O)Nc4c(C)nn(Cc5ccc(F)cc5)c4C)cc3n2)s1	8750	25.7	32.7*	-4.4	15.9	BoNT-A LC CP1=2.1;BoNT-F LC CP1=-6.5;Anthrax LF CP1=2.0
C[C@@H]1ON(C)[C@H]2C[C@H]3c4[nH]c5ccccc5c4CCN3C[C@@H]12	3798	1.4	1.8	/	-9.2
CCCOC1CCCN(Cc2nc(-c3cnccn3)no2)C1 (configuration not stated)	4198	-3.6	4.3	19.9	34.9*	BoNT-A LC CP1=0.4;BoNT-F LC CP1=-2.3;Anthrax LF CP1=1.0
CC(C)N(C(=O)Cn1c(SCC(=O)NCc2ccc3c(c2)OCO3)nc2ccccc21)C(C)C	2945	0.4	-0.6	-5.7	-4.6
O=C(Nc1ccc(F)c(Cl)c1)c1ccc2sc([C@@H]3O[C@H](CO)[C@H](O)[C@H](O)[C@H]3O)nc2c1	3803	4.5	-0.2	/	-0.3
COc1ccc(CC(=O)NNC(=O)CCC(=O)Nc2cc(C)ccc2C)cc1	4875	1.6	-0.3	-0.2	2.8
N#Cc1sc2nc(C3CC3)cc(-c3ccc(Cl)cc3)c2c1N	1998	-0.2	5.8	-3.7	-4.5
C[C@@H]1CCCCO[C@H](CN(C)Cc2ccc(C(=O)O)cc2)[C@H](C)CN([C@@H](C)CO)C(=O)c2cc(NC(=O)Nc3ccc(C(F)(F)F)cc3)ccc2O1	3043	-8.5	-0.3	/	4.3
O=C(Nc1cnn(Cc2ccccc2)c1)c1cc2nc(-c3ccco3)cc(C(F)(F)F)n2n1	3153	1.1	-0.1	-8.2	5.7	BoNT-A LC CP1=-1.2;BoNT-F LC CP1=-1.2;Anthrax LF CP1=-0.2
Cc1ccccc1-n1c(-c2ccncc2)n[nH]c1=S	3878	-1.7	0.8	20.2	5.1
COc1ccc(-c2oc(=O)n(C)c2-c2ccc(OC)cc2)cc1	2904	7.3	7.3	6.5	90.4*	BoNT-A LC CP1=-0.1;BoNT-F LC CP1=-5.6;Anthrax LF CP1=-3.5
SMILES	Bead autofluor	Anthrax LF inh2	BoNT A protease	BJeLR lethal	BoNT-F LC inh	others
COc1cccc(OC)c1C(=O)Nn1c(C2CCC2)nc2ccccc2c1=O	19169*	-8.2	?	-1.0	6.6
CC(C)c1ccc2nc3sc(C(=O)N4CCc5ccccc5C4)c(N)c3cc2c1	8548	17.7	21.2	-2.2	23.4	BoNT-A LC CP1=4.4;BoNT-F LC CP1=-0.9;Anthrax LF CP1=4.4
O=C(O)c1ccc(NS(=O)(=O)c2cccc(C(=O)Nc3cccc(C(=O)O)c3)c2)cc1	3557	1.3	-1.0	-3.5	-10.5	BoNT-A LC CP1=0.1;BoNT-F LC CP1=-0.6;Anthrax LF CP1=-2.2
COc1ccc(-n2nc(C(=O)NCC(=O)NCc3cccc(F)c3)c3ccccc3c2=O)cc1Cl	6493	2.0	3.2	-9.2	36.3*	BoNT-A LC CP1=-2.9;BoNT-F LC CP1=-23.9;Anthrax LF CP1=-0.7
Cc1cccc2cc(C(c3nnnn3C3CCCC3)N3CCOCC3)c(=O)[nH]c12 (configuration not stated)	21873*	0.3	?	8.7	-1.5	BoNT-A LC CP1=-3.0;BoNT-F LC CP1=-5.2;Anthrax LF CP1=-3.6
COc1ccc(S(=O)(=O)N2CCC(C(=O)NCC3CCCO3)CC2)cc1OC (configuration not stated)	4453	0.0	-0.1	10.5	-1.4
O=C(Nc1ccc2c(c1)OCO2)c1cc2nc(C3CC3)cc(C(F)(F)F)n2n1	9919	-2.1	0.2	0.7	-11.0
O=C(Nc1nccs1)c1cnc2sccn2c1=O	2762	-1.4	0.5	/	2.1
O=c1c2c(-c3ccccc3)csc2nc2c3ccccc3c(NCCN3CCOCC3)nn12	4402	5.2	32.5*	-0.5	1.9	BoNT-A LC CP1=6.9;BoNT-F LC CP1=-7.5;Anthrax LF CP1=1.7
COc1ccccc1Oc1ccc2c(c1)C(=O)N(CC(=O)O)C2=O	3877	1.7	-0.9	-6.9	37.5*	BoNT-A LC CP1=-1.3;BoNT-F LC CP1=0.8;Anthrax LF CP1=-0.9
COc1cc(NC(=O)c2c(OC)cccc2OC)ccc1NC(=O)c1cc2ccccc2o1	3480	32.0*	-2.4	-6.2	-38.8	BoNT-A LC CP1=0.9;BoNT-F LC CP1=-1.4;Anthrax LF CP1=-0.2
COc1cccc(/C=C/c2ccncc2)c1OC	4691	1.2	1.4	9.4	30.7	BoNT-A LC CP1=1.4;BoNT-F LC CP1=0.1;Anthrax LF CP1=3.9
O=C(Nc1ccccc1C(=O)O)c1cc(S(=O)(=O)Nc2ccccc2)ccc1Cl	4097	-5.8	2.9	-7.6	?	BoNT-A LC CP1=-0.3;BoNT-F LC CP1=-4.6;Anthrax LF CP1=1.1
COc1c(C)cccc1C(=O)NCc1ccc2c(c1)OCO2	3541	-12.1	-0.6	-18.9	35.6*	BoNT-A LC CP1=0.3;BoNT-F LC CP1=-3.6;Anthrax LF CP1=1.2
O=[N+]([O-])c1ccc(NN=Cc2ccccc2O)nc1	3804	4.0	-0.5	/	-3.0
Cc1nn(C)cc1NC(=O)c1cc2nc(-c3ccco3)cc(C(F)(F)F)n2n1	3878	0.2	0.7	6.7	-7.1	BoNT-A LC CP1=-0.8;BoNT-F LC CP1=5.9;Anthrax LF CP1=0.1
CC(=O)CSc1nnc(-c2ccc(S(=O)(=O)N3CCCC3)cc2)n1C	3870	31.0*	1.0	2.4	-9.8	BoNT-A LC CP1=1.0;BoNT-F LC CP1=0.8;Anthrax LF CP1=1.9
COc1cccc(NC(=O)CN(C)C(=O)CCC(=O)c2cc(C)sc2C)c1	4033	-2.0	67.7*	/	?	BoNT-A LC CP1=-0.1;BoNT-F LC CP1=-6.2;Anthrax LF CP1=0.2
CCn1nc(-c2ccccc2)c2nc3ccccc3nc21	3801	42.8*	66.9*	-1.4	38.0*	BoNT-A LC CP1=22.0;BoNT-F LC CP1=2.4;Anthrax LF CP1=10.3
COc1cc(CO)ccc1OCC(=O)N1CCc2ccccc21	4963	0.6	0.9	-1.9	4.8
O=C(NCCCOc1ccc([N+](=O)[O-])cc1Cl)OCc1ccccc1	3271	0.7	-0.1	/	-4.6
